In PubChem BioAssay AID1159580 (chemical genetic matrix, 2015):
Among all 5,500 compounds or so, about 2,000 (36%) were called active. Not shown: some 18% with an inconclusive outcome. The list shows a part of the results. A number with no mark means an inactive call. No stated cut-off is given here; in the data, active means normalized growth mostly below about 0.91 (no sharp cut-off); inconclusive means no clear call, values can overlap the other calls; inactive means mostly above about 0.92.

Experiment: chemical genetic growth profiling, strain panel (AID 1159580);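 further: tested at 20 µM; growth read once vehicle control cultures reached saturation at 30 °C; 1 = growth at the plate median or of vehicle wells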
Conditions: growth OD
[1] = S. cerevisiae deletion strains, locus YDL101C, strain DUN1, stronger effect = lower value
[2] = S. cerevisiae deletion strains, locus YHR030C, strain SLT2, stronger effect = lower value

O=S(=O)(NCc1ccc(C(F)(F)F)cc1)c1cccc(C(F)(F)F)c1
normalized growth (S. cerevisiae deletion strains, locus YAR019C, strain CDC15, stronger effect = lower value): 0.985 | normalized growth (S. cerevisiae deletion strains, locus YBL105C, strain PKC1, stronger effect = lower value): 0.986 | normalized growth (S. cerevisiae deletion strains, locus YBR135W, strain CKS1, stronger effect = lower value): 0.982 | normalized growth (S. cerevisiae deletion strains, locus YBR136W, strain MEC1, stronger effect = lower value): 0.985 | normalized growth (S. cerevisiae deletion strains, locus YBR160W, strain CDC28, stronger effect = lower value): 0.988 | normalized growth (S. cerevisiae deletion strains, locus YDL017W, strain CDC7, stronger effect = lower value): 0.989 | normalized growth (S. cerevisiae deletion strains, locus YDL028C, strain MPS1, stronger effect = lower value): 0.98 | normalized growth [1]: 0.987 | normalized growth (S. cerevisiae deletion strains, locus YDL108W, strain KIN28, stronger effect = lower value): 0.983 | normalized growth (S. cerevisiae deletion strains, locus YDL132W, strain cdc53, stronger effect = lower value): 0.973 | normalized growth (S. cerevisiae deletion strains, locus YDL214C, strain PRR2, stronger effect = lower value): 0.945 | normalized growth (S. cerevisiae deletion strains, locus YDR052C, strain DBF4, stronger effect = lower value): 0.987 | normalized growth (S. cerevisiae deletion strains, locus YDR054C, strain cdc34, stronger effect = lower value): 0.985 | normalized growth (S. cerevisiae deletion strains, locus YDR226W, strain ADK1, stronger effect = lower value): 0.99 | normalized growth (S. cerevisiae deletion strains, locus YDR477W, strain SNF1, stronger effect = lower value): 0.956 | normalized growth (S. cerevisiae deletion strains, locus YER123W, strain YCK3, stronger effect = lower value): 0.908 | normalized growth (S. cerevisiae deletion strains, locus YER133W, strain GLC7, stronger effect = lower value): 0.948 | normalized growth (S. cerevisiae deletion strains, locus YFL009W, strain cdc4, stronger effect = lower value): 0.974 | normalized growth (S. cerevisiae deletion strains, locus YFL029C, strain CAK1, stronger effect = lower value): 0.977 | normalized growth (S. cerevisiae deletion strains, locus YFR003C, strain YPI1, stronger effect = lower value): 0.983 | normalized growth (S. cerevisiae deletion strains, locus YFR019W, strain FAB1, stronger effect = lower value): 0.981 | normalized growth (S. cerevisiae deletion strains, locus YFR028C, strain CDC14, stronger effect = lower value): 0.983 | normalized growth (S. cerevisiae deletion strains, locus YGR040W, strain KSS1, stronger effect = lower value): 0.958 | normalized growth (S. cerevisiae deletion strains, locus YGR052W, strain FMP48, stronger effect = lower value): 0.97 | normalized growth (S. cerevisiae deletion strains, locus YGR092W, strain DBF2, stronger effect = lower value): 0.942 | normalized growth [2]: 0.883 | normalized growth (S. cerevisiae deletion strains, locus YHR079C, strain IRE1, stronger effect = lower value): 0.886 | normalized growth (S. cerevisiae deletion strains, locus YHR082C, strain KSP1, stronger effect = lower value): 1.04 | normalized growth (S. cerevisiae deletion strains, locus YHR205W, strain SCH9, stronger effect = lower value): 0.943 | normalized growth (S. cerevisiae deletion strains, locus YIL147C, strain SLN1, stronger effect = lower value): 0.984 | normalized growth (S. cerevisiae deletion strains, locus YJL095W, strain BCK1, stronger effect = lower value): 0.869 | normalized growth (S. cerevisiae deletion strains, locus YJL128C, strain PBS2, stronger effect = lower value): 0.917 | normalized growth (S. cerevisiae deletion strains, locus YJL157C, strain FAR1, stronger effect = lower value): 0.954 | normalized growth (S. cerevisiae deletion strains, locus YJR016C, strain ILV3, stronger effect = lower value): 0.984 | normalized growth (S. cerevisiae deletion strains, locus YJR066W, strain TOR1 (second series), stronger effect = lower value): 0.922 | normalized growth (S. cerevisiae deletion strains, locus YJR066W, strain TOR1, stronger effect = lower value): 1.02 | normalized growth (S. cerevisiae deletion strains, locus YKL048C, strain ELM1, stronger effect = lower value): 0.976 | normalized growth (S. cerevisiae deletion strains, locus YKL067W, strain YNK1, stronger effect = lower value): 0.96 | normalized growth (S. cerevisiae deletion strains, locus YKL101W, strain HSL1, stronger effect = lower value): 0.936 | normalized growth (S. cerevisiae deletion strains, locus YKL193C, strain SDS22, stronger effect = lower value): 0.983 | normalized growth (S. cerevisiae deletion strains, locus YKL203C, strain TOR2, stronger effect = lower value): 1.01 | normalized growth (S. cerevisiae deletion strains, locus YLR113W, strain HOG1, stronger effect = lower value): 0.802 (active) | normalized growth (S. cerevisiae deletion strains, locus YLR133W, strain CKI1, stronger effect = lower value): 0.976 | normalized growth (S. cerevisiae deletion strains, locus YLR403W, strain SFP1, stronger effect = lower value): 0.971 | normalized growth (S. cerevisiae deletion strains, locus YML070W, strain DAK1, stronger effect = lower value): 0.921 | normalized growth (S. cerevisiae deletion strains, locus YMR001C, strain CDC5, stronger effect = lower value): 0.987 | normalized growth (S. cerevisiae deletion strains, locus YMR205C, strain PFK2 (second series), stronger effect = lower value): 0.948 | normalized growth (S. cerevisiae deletion strains, locus YMR277W, strain FCP1, stronger effect = lower value): 0.984 | normalized growth (S. cerevisiae deletion strains, locus YNL006W, strain LST8, stronger effect = lower value): 0.98 | normalized growth (S. cerevisiae deletion strains, locus YNL020C, strain ARK1, stronger effect = lower value): 0.964 | normalized growth (S. cerevisiae deletion strains, locus YNL161W, strain CBK1, stronger effect = lower value): 0.985 | normalized growth (S. cerevisiae deletion strains, locus YNL183C, strain NPR1, stronger effect = lower value): 1.04 | normalized growth (S. cerevisiae deletion strains, locus YNL207W, strain RIO2, stronger effect = lower value): 0.987 | normalized growth (S. cerevisiae deletion strains, locus YNL222W, strain SSU72, stronger effect = lower value): 0.983 | normalized growth (S. cerevisiae deletion strains, locus YNL307C, strain MCK1 (second series), stronger effect = lower value): 0.954 | normalized growth (S. cerevisiae deletion strains, locus YOL078W, strain AVO1, stronger effect = lower value): 0.987 | normalized growth (S. cerevisiae deletion strains, locus YOL136C, strain PFK27, stronger effect = lower value): 0.916 | normalized growth (S. cerevisiae deletion strains, locus YOR061W, strain CKA2, stronger effect = lower value): 0.987 | normalized growth (S. cerevisiae deletion strains, locus YOR119C, strain RIO1, stronger effect = lower value): 1.02 | normalized growth (S. cerevisiae deletion strains, locus YOR231W, strain MKK1, stronger effect = lower value): 0.952 | normalized growth (S. cerevisiae deletion strains, locus YOR329C, strain SCD5, stronger effect = lower value): 0.987 | normalized growth (S. cerevisiae deletion strains, locus YPL031C, strain PHO85, stronger effect = lower value): 0.95 | normalized growth (S. cerevisiae deletion strains, locus YPL153C, strain RAD53, stronger effect = lower value): 0.937 | normalized growth (S. cerevisiae deletion strains, locus YPL204W, strain HRR25, stronger effect = lower value): 0.918 | normalized growth (S. cerevisiae deletion strains, locus YPL209C, strain IPL1, stronger effect = lower value): 0.986 | normalized growth (S. cerevisiae deletion strains, locus YPL256C, strain CLN2, stronger effect = lower value): 0.885 | normalized growth (S. cerevisiae deletion strains, locus YPR025C, strain CCL1, stronger effect = lower value): 0.981 | normalized growth (S. cerevisiae deletion strains, locus YPR106W, strain ISR1, stronger effect = lower value): 0.979 | normalized growth (S. cerevisiae deletion strains, locus YPR111W, strain DBF20, stronger effect = lower value): 0.97 | normalized growth (S. cerevisiae deletion strains, strain NNK1, stronger effect = lower value): 0.984 | normalized growth (S. cerevisiae deletion strains, strain TSCII, stronger effect = lower value): 0.995

O=S(=O)(NCc1ccc(F)cc1F)c1cccc(C(F)(F)F)c1
normalized growth (S. cerevisiae deletion strains, locus YAL013W, strain DEP1, stronger effect = lower value): 0.969 | normalized growth (S. cerevisiae deletion strains, locus YBR229C, strain ROT2, stronger effect = lower value): 0.98 | normalized growth (S. cerevisiae deletion strains, locus YCL061C, strain MRC1, stronger effect = lower value): 0.972 | normalized growth [1]: 0.985 | normalized growth (S. cerevisiae deletion strains, locus YDL134C, strain PPH21, stronger effect = lower value): 0.894 (active) | normalized growth (S. cerevisiae deletion strains, locus YDR150W, strain NUM1, stronger effect = lower value): 0.911 | normalized growth (S. cerevisiae deletion strains, locus YEL061C, strain CIN8, stronger effect = lower value): 0.988 | normalized growth (S. cerevisiae deletion strains, locus YGR078C, strain PAC10, stronger effect = lower value): 0.976 | normalized growth (S. cerevisiae deletion strains, locus YGR229C, strain SMI1, stronger effect = lower value): 0.98 | normalized growth [2]: 0.946 | normalized growth (S. cerevisiae deletion strains, locus YHR087W, strain rtc3, stronger effect = lower value): 0.978 | normalized growth (S. cerevisiae deletion strains, locus YJL187C, strain SWE1, stronger effect = lower value): 0.972 | normalized growth (S. cerevisiae deletion strains, locus YJR043C, strain POL32, stronger effect = lower value): 0.984 | normalized growth (S. cerevisiae deletion strains, locus YJR075W, strain HOC1, stronger effect = lower value): 0.947 | normalized growth (S. cerevisiae deletion strains, locus YKL190W, strain CNB1, stronger effect = lower value): 0.977 | normalized growth (S. cerevisiae deletion strains, locus YLR039C, strain RIC1, stronger effect = lower value): 0.884 | normalized growth (S. cerevisiae deletion strains, locus YLR058C, strain SHM2 (second series), stronger effect = lower value): 0.979 | normalized growth (S. cerevisiae deletion strains, locus YLR085C, strain ARP6, stronger effect = lower value): 0.954 | normalized growth (S. cerevisiae deletion strains, locus YLR262C, strain YPT6, stronger effect = lower value): 0.844 | normalized growth (S. cerevisiae deletion strains, locus YML094W, strain GIM5, stronger effect = lower value): 0.962 | normalized growth (S. cerevisiae deletion strains, locus YMR219W, strain ESC1, stronger effect = lower value): 0.979 | normalized growth (S. cerevisiae deletion strains, locus YMR263W, strain SAP30, stronger effect = lower value): 0.979 | normalized growth (S. cerevisiae deletion strains, locus YMR307W, strain GAS1, stronger effect = lower value): 0.899 | normalized growth (S. cerevisiae deletion strains, locus YNL153C, strain GIM3, stronger effect = lower value): 1.01 | normalized growth (S. cerevisiae deletion strains, locus YNL298W, strain CLA4 (second series), stronger effect = lower value): 0.968 | normalized growth (S. cerevisiae deletion strains, locus YNL322C, strain KRE1, stronger effect = lower value): 0.973 | normalized growth (S. cerevisiae deletion strains, locus YNR030W, strain Alg12, stronger effect = lower value): 0.986 | normalized growth (S. cerevisiae deletion strains, locus YPL055C, strain LGE1, stronger effect = lower value): 0.873 | normalized growth (S. cerevisiae deletion strains, locus YPL241C, strain CIN2, stronger effect = lower value): 0.982 | normalized growth (S. cerevisiae deletion strains, locus YPR135W, strain CTF4, stronger effect = lower value): 0.913 | normalized growth (S. cerevisiae strains, strain wild type, stronger effect = lower value): 0.98
